From the supplement of paper PMC4166925
± gives the standard deviation of the averaged measurements. In all, about 33,000 sequences were measured (“E-score (dimensionless, -0.5 to 0.5)”: median about -0.046, highest 2% from about 0.36 on). Shown is part of a subset that was picked to be rich in the highest values.

Each sequence was assayed on T1, SpTbr T-box DNA-binding domain (GST fusion) (assay: PBM E-score of 8-mer (E-score (dimensionless, -0.5 to 0.5)); Tbr is Tbrain of the sea star Patiria miniata (Pm) or the sea urchin Strongylocentrotus purpuratus (Sp); higher = stronger binding preference). Conditions: the construct has about 5 more residues each side.
T1 sequence: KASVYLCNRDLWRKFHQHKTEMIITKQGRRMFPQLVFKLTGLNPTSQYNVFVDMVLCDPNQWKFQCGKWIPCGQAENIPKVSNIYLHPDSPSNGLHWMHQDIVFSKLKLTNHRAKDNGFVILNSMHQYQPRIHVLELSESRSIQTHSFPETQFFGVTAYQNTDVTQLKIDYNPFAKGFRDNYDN
Experimental: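 Universal protein-binding microarray (Agilent AMADID 016060, 60-bp probes with a 35-bp variable region) incubated with 200 nM GST-fused Strongylocentrotus purpuratus Tbr T-box DNA-binding domain (residues 362-554) in PBS pH 7.5. Scored for every ungapped 8-mer (given with its reverse complement) as E-score (range -0.5 to 0.5; >0.45 counts as bound) and Z-score of median probe intensity. Two replicate arrays (datasets 1 and 2).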
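Note: protein at 200 nM in PBS on universal double-stranded arrays.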

| Sequence | PBM E-score of 8-mer |
| --- | --- |
| CAACAAGG | 0.0674 ± 0.0062 |
| GGATGACC | 0.103 ± 0.0083 |
| ACTCTCCG | -0.0225 ± 0.053 |
| AAAGATCT | -0.1 ± 0.035 |
| ACACATAA | 0.269 ± 0.016 |
| AACTAGGG | 0.0057 ± 0.046 |
| GAGTGTAA | 0.235 ± 0.04 |
| CAGTGTAA | 0.0331 ± 0.071 |
| CACACCCG | 0.448 ± 0.016 |
| CAGAAGCC | -0.308 ± 0.064 |
| TACGCCTA | 0.0945 ± 0.018 |
| ACACCACC | 0.365 ± 0.0069 |
| GCTCACAC | 0.448 ± 0.0095 |
| ATCAGGTA | -0.128 ± 0.008 |
| ATCCAGAG | -0.25 ± 0.021 |
| AAAGGTGG | 0.0801 ± 0.026 |
| CAACACCC | 0.433 ± 0.012 |
| GAGCCTGC | -0.0257 ± 0.039 |
| CTAGCTAA | 0.041 ± 0.025 |
| CGTGCCAA | 0.306 ± 0.03 |
| GACCTACA | -0.0944 ± 0.046 |
| CAGAGAGA | -0.036 ± 0.025 |

| Sequence | PBM E-score of 8-mer |
| --- | --- |
| GCATAGAA | -0.126 ± 0.09 |
| AACAAGTG | 0.298 ± 0.035 |
| AGGCGCGA | 0.471 ± 0.0037 |
| CAGCCTCC | -0.239 ± 0.021 |
| CAGATGAC | -0.0314 ± 0.026 |
| CAACCCTG | 0.014 ± 0.024 |
| AAGTGTGC | 0.3891 ± 0.00091 |
| GGCGTGAA | 0.473 ± 0.0057 |
| AGACTTAT | 0.00662 ± 0.019 |
| GGGTTAAA | -0.213 ± 0.063 |
| AATGGATC | -0.0632 ± 0.037 |
| ACCCATTC | -0.15 ± 0.062 |
| CAATTGAG | -0.2 ± 0.036 |
| GCTGTGGA | 0.151 ± 0.058 |
| TGTGTGAA | 0.4829 ± 0.004 |
| GATCGGAC | -0.287 ± 0.013 |
| ACACCCGA | 0.41 ± 0.0072 |
| GTCACGCA | 0.279 ± 0.017 |
| GGCTAACA | 0.235 ± 0.024 |
| GCCCGACC | -0.213 ± 0.054 |
| GCCCCATA | -0.112 ± 0.064 |
| ATGTGTTG | 0.381 ± 0.014 |

| Sequence | PBM E-score of 8-mer |
| --- | --- |
| GCTTACAC | 0.219 ± 0.012 |
| GAATCTGC | -0.0922 ± 0.056 |
| CGTCGAGA | -0.0352 ± 0.014 |
| TAGGGGCA | -0.127 ± 0.04 |
| ACTAGGTA | -0.0768 ± 0.014 |
| GACGGGCA | -0.2934 ± 0.0011 |
| CCTAACAC | 0.4165 ± 0.0028 |
| ATTGTCGA | 0.0605 ± 0.042 |
| ATTTCGCA | 0.335 ± 0.025 |
| TCTTCACA | 0.395 ± 0.015 |
| AGATGTTC | 0.0355 ± 0.018 |
| TATGTCAA | 0.159 ± 0.0082 |
| AATCTCTA | -0.14 ± 0.0019 |
| CGTATGCC | -0.271 ± 0.057 |
| CAGGCGTC | 0.236 ± 0.056 |
| AGTGACGA | 0.329 ± 0.029 |
| ACACCTGC | 0.4527 ± 0.0032 |
| TCTGAGAA | -0.238 ± 0.12 |
| AGGCCATA | -0.0266 ± 0.0079 |
| ACTGTGAC | 0.237 ± 0.023 |
| AACCTATG | -0.15 ± 0.014 |
| GGTGTCAA | 0.4808 ± 0.0038 |

| Sequence | PBM E-score of 8-mer |
| --- | --- |
| GGTGCGGA | 0.404 ± 0.023 |
| CATCGCAG | 0.109 ± 0.046 |
| ACAGCTCC | 0.157 ± 0.0081 |
| GTCACCGA | 0.0907 ± 0.0094 |
| AAAGTAGA | -0.0436 ± 0.055 |
| AGTTGTTC | 0.00852 ± 0.024 |
| ATGCCAAC | 0.124 ± 0.0029 |
| TTGCTAAA | 0.109 ± 0.08 |
| CCTGTGAC | 0.263 ± 0.011 |
| GACACGTC | 0.333 ± 0.0087 |
| AACGCCTC | 0.35 ± 0.0088 |
| AAACCTTA | -0.0223 ± 0.025 |
| AGTGTCGA | 0.405 ± 0.0049 |
| CCCACACG | 0.15 ± 0.1 |
| CCGCGAAA | 0.32 ± 0.025 |
| GAGCGCGA | 0.279 ± 0.053 |
| CTCTGGGA | 0.00265 ± 0.049 |
| CGATGTGA | 0.183 ± 0.017 |
| GCGTGTAA | 0.0697 ± 0.022 |
| CCTCATAA | -0.0692 ± 0.021 |
| AAGGAGAG | -0.168 ± 0.0067 |
| CTCTGACA | 0.233 ± 0.019 |

| Sequence | PBM E-score of 8-mer |
| --- | --- |
| CGCTAATA | 0.135 ± 0.092 |
| CACCTGAA | 0.29 ± 0.0089 |
| GTGTCGCA | 0.367 ± 0.021 |
| ACACCTTA | 0.46892 ± 0.00038 |
| GATGCGAA | 0.202 ± 0.066 |
| CCACACTC | 0.374 ± 0.015 |
| AATTGTTC | 0.0645 ± 0.035 |
| AGTGTGAC | 0.445 ± 0.011 |
| ACACCGGT | 0.246 ± 0.055 |
| ATACTTGC | 0.0754 ± 0.026 |
| ATGCCCGC | 0.031 ± 0.012 |
| GATCACAA | 0.251 ± 0.0097 |
| GCGCTGTA | 0.206 ± 0.014 |
| GACACCTA | 0.4778 ± 0.0018 |
| CACACCCA | 0.421 ± 0.02 |
| AGTGTGGC | 0.33 ± 0.014 |
| AAGGTGAG | 0.445 ± 0.014 |
| AGGCCCGC | -0.15 ± 0.036 |
| CACAACCA | 0.133 ± 0.025 |
| CGGGGCTA | -0.315 ± 0.0072 |
| AACACCCG | 0.404 ± 0.01 |
| CCACTATC | 0.129 ± 0.028 |
